Source: PubChem BioAssay AID1159580 (chemical genetic matrix, 2015)
Values joined by “and” are separate entries in the source; they are usually repeats but may differ in a detail not shown here. Equal values may be shown once. Out of some 5,500 compounds screened, about 2,000 (36%) were called active. Inconclusive results (about 18%) are left out. Rule as the data show it: active = normalized growth mostly below about 0.91 (no sharp cut-off); inconclusive = no clear call, values can overlap the other calls; inactive = mostly above about 0.92. The list shows a part of the results.

Assay: chemical genetic growth profiling, strain panel (AID 1159580);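 also: tested at 20 µM; growth read once vehicle control cultures reached saturation at 30 °C; 1 = growth at the plate median or of vehicle wells; lower values mean less growth of the strain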
Details: S. cerevisiae deletion strains, growth OD

Measured: normalized growth

C1CCc2nnnn2CC1
inactive: locus YAL013W, strain DEP1, hits give low values 1.01 | locus YAL021C, strain ccr4, hits give low values 1.01 | locus YAL026C, strain drs2, hits give low values 1.01 | locus YAL030W, strain snc1, hits give low values 1 | locus YAL040C, strain CLN3, hits give low values 0.98 | locus YBL061C, strain skt5, hits give low values 1.01 | locus YBR009C, strain hhf1, hits give low values 1.01 | locus YBR021W, strain FUR4, hits give low values 1.01 | locus YBR023C, strain chs3, hits give low values 1.01 | locus YBR171W, strain sec66, hits give low values 1.01 | locus YBR229C, strain ROT2, hits give low values 1.01 | locus YBR231C, strain swc5, hits give low values 1 | locus YBR279W, strain paf1, hits give low values 1.01 | locus YCL011C, strain gbp2, hits give low values 1 | locus YCL016C, strain dcc1, hits give low values 1 | locus YCL029C, strain bik1, hits give low values 1.03 | locus YCL061C, strain MRC1 (second series), hits give low values 1 | locus YCL061C, strain MRC1, hits give low values 0.998 | locus YCL069W, strain vba3, hits give low values 1 | locus YCR088W, strain abp1, hits give low values 1.02 | locus YDL005C, strain med2, hits give low values 0.999 | locus YDL035C, strain GPR1, hits give low values 1.01 | locus YDL040C, strain nat1, hits give low values 1 | locus YDL074C, strain BRE1, hits give low values 1.03 | locus YDL101C, strain DUN1, hits give low values 1.03 | locus YDL134C, strain PPH21, hits give low values 1.01 | locus YDL185W, strain tfp1, hits give low values 1.01 | locus YDL192W, strain arf1, hits give low values 1.01 | locus YDR001C, strain nth1, hits give low values 1.01 | locus YDR069C, strain doa4, hits give low values 1.01 | locus YDR101C, strain arx1, hits give low values 1.01 | locus YDR137W, strain rgp1, hits give low values 1.02 | locus YDR150W, strain NUM1, hits give low values 1.01 and 1 | locus YDR159W, strain sac3, hits give low values 1 | locus YDR162C, strain NBP2, hits give low values 0.994 | locus YDR195W, strain ref2 0.985 | locus YDR297W, strain sur2, hits give low values 1.02 | locus YDR318W, strain mcm21, hits give low values 1.02 | locus YDR334W, strain swr1, hits give low values 1.01 | locus YDR335W, strain msn5, hits give low values 1.01 | locus YDR363W, strain ESC2, hits give low values 1.01 | locus YDR388W, hits give low values 1 | locus YDR392W, strain spt3, hits give low values 1.03 | locus YDR502C, strain sam2, hits give low values 1 | locus YEL003W, strain gim4, hits give low values 1.01 | locus YEL037C, strain rad23, hits give low values 1 | locus YEL061C, strain CIN8 (second series), hits give low values 1.01 | locus YEL061C, strain CIN8, hits give low values 1.01 | locus YER002W, strain NOP16, hits give low values 1.01 | locus YER015W, strain faa2, hits give low values 1 | locus YER016W, strain bim1, hits give low values 1.01 | locus YER110C, hits give low values 1.02 | locus YER111C, strain swi4, hits give low values 1 | locus YER155C, strain BEM2 (second series), hits give low values 1.02 | locus YER155C, strain BEM2, hits give low values 1 | locus YER167W, strain BCK2, hits give low values 1 | locus YFR010W, strain ubp6, hits give low values 1.01 | locus YGL078C, strain dbp3, hits give low values 1 | locus YGL086W, strain mad1, hits give low values 0.99 | locus YGL173C, strain kem1, hits give low values 1.02 | locus YGL227W, strain vid30, hits give low values 1 | locus YGL240W, strain doc1, hits give low values 1.01 | locus YGL248W, strain PDE1, hits give low values 1.01 | locus YGL253W, strain hxk2, hits give low values 1 | locus YGR078C, strain PAC10, hits give low values 1 and 1.03 | locus YGR135W, strain pre9, hits give low values 1.03 | locus YGR229C, strain SMI1, hits give low values 0.969 and 1.01 | locus YGR252W, strain gcn5, hits give low values 0.941 | locus YHR013C, strain ard1, hits give low values 1.02 | locus YHR027C, strain rpn1, hits give low values 1.01 | locus YHR030C, strain SLT2, hits give low values 1.01 and 0.966 | locus YHR079C, strain IRE1 (second series), hits give low values 1.02 | locus YHR079C, strain IRE1, hits give low values 0.964 | locus YHR094C, strain hxt1, hits give low values 1.01 | locus YHR129C, strain ARP1, hits give low values 1.02 | locus YHR142W, strain chs7, hits give low values 1.01 | locus YHR200W, strain rpn10, hits give low values 1.01 | locus YIL066C, strain RNR3, hits give low values 1.02 | locus YIL073C, strain SPO22, hits give low values 1.01 | locus YIL125W, strain kgd1, hits give low values 1 | locus YIR030C, strain dcg1, hits give low values 1.01 | locus YJL092W, strain hpr5, hits give low values 1 | locus YJL095W, strain BCK1 (second series), hits give low values 1 | locus YJL095W, strain BCK1, hits give low values 1.02 and 0.967 | locus YJL115W, strain asf1, hits give low values 0.993 | locus YJL129C, strain trk1, hits give low values 1.01 | locus YJL134W, strain LCB3, hits give low values 1.01 | locus YJL154C, strain vps35, hits give low values 1 | locus YJL164C, strain tpk1, hits give low values 1 | locus YJL166W, strain qcr8, hits give low values 1.01 | locus YJL168C, strain set2, hits give low values 1.01 | locus YJL187C, strain SWE1 (second series), hits give low values 1.04 | locus YJL187C, strain SWE1, hits give low values 1.02 | locus YJR043C, strain POL32, hits give low values 1.01 | locus YJR066W, strain TOR1, hits give low values 0.921
